Data reported in PubChem BioAssay.

The compounds below were run against Voltage-gated potassium channel subunit beta-2 (Rattus norvegicus) (UniProt P62483) (assay: KvBeta positive modulators, primary screen, biochemical, NADPH fluorescence (AID 623;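 note: fluorescence intensity change per second fitted from 20 to 320 s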)). Conditions: Recombinant KvBeta, NADPH fluorescence decrease slope, 10 min; at 10 µM; active compounds read low;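 active = NADPH fluorescence slope more negative than the mean of all samples by about 3 SD, 99.7% confidence; inactive = the rest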.
Sequence of Voltage-gated potassium channel subunit beta-2 (Rattus norvegicus) (P62483 whole entry, looked up): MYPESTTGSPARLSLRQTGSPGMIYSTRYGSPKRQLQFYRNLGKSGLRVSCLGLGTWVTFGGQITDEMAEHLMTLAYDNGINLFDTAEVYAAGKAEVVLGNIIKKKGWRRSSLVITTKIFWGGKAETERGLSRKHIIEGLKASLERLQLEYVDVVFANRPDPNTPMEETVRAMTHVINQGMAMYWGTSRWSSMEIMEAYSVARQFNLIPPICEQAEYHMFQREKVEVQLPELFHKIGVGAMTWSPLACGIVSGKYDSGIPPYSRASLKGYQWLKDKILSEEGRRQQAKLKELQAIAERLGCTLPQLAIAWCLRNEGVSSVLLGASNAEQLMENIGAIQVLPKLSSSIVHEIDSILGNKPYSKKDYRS

NADPH fluorescence slope, inactive:
Cc1ccc(-c2nnc(SC(C)C#N)n2N)cc1 (stereo not given) -3.8e-05, CCOc1ccc2[nH]cc(C(=O)N3CCN(CC)CC3)c(=O)c2c1 1.9e-05, Cn1nnnc1SCC(=O)N1CCN(c2ccccc2)CC1 -4.2e-05, CC(C)c1nc(N2CCN(C(=O)c3ccco3)CC2)c2c3c(sc2n1)CCCC3 5.1e-05, CCOc1ccc(OCC)c(NC(=O)CN2CCN(C(=O)c3ccco3)CC2)c1 1.9e-05, O=C(COC(=O)c1cc(S(=O)(=O)N2CCOCC2)cs1)c1ccccc1 -5.8e-05, Cn1c(=O)c2c(-c3ccncc3)c3c(nc2n(C)c1=O)-c1ccccc1C3=O 4.5e-05, Nc1c(N2CCCCC2)c(=O)[nH]c(=O)n1-c1ccccc1 4.1e-05, CC(=O)Nc1ccc(S(=O)(=O)N2CCN(C(=O)CCC3CCCC3)CC2)cc1 5.8e-05, COc1cccc(C2CC(c3ccccc3)n3ncnc3N2)c1 (stereo not given) -2.8e-05, CCOc1ccc2oc(-c3ccccc3)c(C(=O)N3CCN(CCO)CC3)c2c1 1.9e-05, Cc1cc(NCCN2CCOCC2)n2nc(C)c(-c3ccccc3)c2n1 -2.5e-05, COCc1cc(C)nc(Nc2ccc(C)cc2C)c1C#N 5.1e-08, COc1ccccc1-c1nnc(SCC(=O)N2CC(C)CC(C)C2)o1 (stereo not given) -5.2e-05, CC(=O)c1cc2c(cc1NC(=O)CN1CCN(C(=O)c3ccco3)CC1)OCO2 -3.4e-05
